Laboratory results taken from PubChem BioAssay (EPA / NIEHS).
Records with an inconclusive call do not appear. Active and inactive are the calls of the source. The calls were made as follows, unless noted: active = hit-call score of the fitted dose curve at least 0.9, where 1 is the maximum; inactive = score below 0.9.

What was measured:
[1] = ATG_TAL_CIS: Attagene CIS-FACTORIAL HepG2 Assay for human TAL Basal Promoter (AID 2282966); settings: HepG2 Attagene cis-factorial TAL promoter reporter; actives raise or lower the signal;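 also: background control endpoint measuring basal TAL promoter reporter mRNA not a specific factor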
How it was run: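 Human hepatoma HepG2 cells, transfected with promoter-regulated reporter units, were treated 24 h. Reporter transcript levels, measured through RT-PCR and capillary electrophoresis, were fitted for gain or loss relative to DMSO.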

[2] = ATG_TGFb_CIS: Attagene CIS-FACTORIAL HepG2 Assay for human Transforming Growth Factor (TGF) (AID 2282967); settings: HepG2 Attagene CIS TGFb reporter, mRNA transcription; actives raise or lower the signal
How it was run: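 Bidirectional fitting relative to DMSO gave the endpoint. Underlying data: reporter mRNA from HepG2 cells carrying transiently transfected cis-regulated reporter constructs, harvested 24 h after dosing and analyzed by RT-PCR and capillary electrophoresis.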

[3] = ATG_VDRE_CIS: Attagene CIS-FACTORIAL HepG2 Assay for human Vitamin D Receptor Element (VDRE) (AID 2282968); settings: HepG2 VDRE cis-reporter transcription, actives raise or lower the signal
How it was run: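 Readout is VDRE-driven reporter mRNA reflecting endogenous factor activity in human HepG2 cells, sampled 24 h post-dose. Quantification used labelled RT-PCR products separated by capillary electrophoresis; bidirectional analysis relative to DMSO.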

[4] = molecular target: X-box-binding protein 1 (Homo sapiens) (UniProt P17861); test: ATG_Xbp1_CIS: Attagene CIS-FACTORIAL HepG2 Assay for human X-box Binding Protein 1 (XBP1) (AID 2282972); settings: HepG2 XBP1 cis-element reporter, Attagene multiplex; actives raise or lower the signal
Sequence of X-box-binding protein 1 (Homo sapiens) (P17861 whole entry, looked up): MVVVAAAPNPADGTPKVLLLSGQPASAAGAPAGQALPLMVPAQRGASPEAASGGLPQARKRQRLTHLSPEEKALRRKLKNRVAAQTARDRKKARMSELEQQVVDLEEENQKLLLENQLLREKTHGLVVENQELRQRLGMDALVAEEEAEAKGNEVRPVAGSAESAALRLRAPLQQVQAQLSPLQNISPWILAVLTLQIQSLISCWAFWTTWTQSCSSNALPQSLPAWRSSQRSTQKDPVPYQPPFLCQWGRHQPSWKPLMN
How it was run: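 Multiplexed cis-reporter readout in transfected HepG2 liver cells. Exposure lasted 24 hours. Activity in either direction was fitted against DMSO as negative control and baseline.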

[5] = ATG_GAL4_TRANS: Attagene TRANS-FACTORIAL HepG2 Assay for GAL4 (Internal Marker) (AID 2282976; active = hit-call score of the fitted dose curve at least 0.9, where 1 is the maximum); settings: HepG2 Attagene TRANS GAL4 internal marker reporter
How it was run: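 Liver HepG2 line bearing multiplexed GAL4-UAS reporter constructs; 24 h chemical treatment. Transcripts were quantified as fluorescent fragments on capillary electrophoresis after RT-PCR and HpaI cut, with activity fitted upward from DMSO.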

[6] = molecular target: Glucocorticoid receptor (Homo sapiens) (UniProt P04150); test: ATG_GR_TRANS: Attagene TRANS-FACTORIAL HepG2 Assay for human Glucocorticoid Receptor (GR) (AID 2282978; active = hit-call score of the fitted dose curve at least 0.9, where 1 is the maximum;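 also: activators score as hits since higher reporter transcript over DMSO is fitted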); settings: HepG2 Attagene TRANS GR reporter, mRNA transcription
Sequence of Glucocorticoid receptor (Homo sapiens) (P04150 whole entry, looked up, the tested form may be a part): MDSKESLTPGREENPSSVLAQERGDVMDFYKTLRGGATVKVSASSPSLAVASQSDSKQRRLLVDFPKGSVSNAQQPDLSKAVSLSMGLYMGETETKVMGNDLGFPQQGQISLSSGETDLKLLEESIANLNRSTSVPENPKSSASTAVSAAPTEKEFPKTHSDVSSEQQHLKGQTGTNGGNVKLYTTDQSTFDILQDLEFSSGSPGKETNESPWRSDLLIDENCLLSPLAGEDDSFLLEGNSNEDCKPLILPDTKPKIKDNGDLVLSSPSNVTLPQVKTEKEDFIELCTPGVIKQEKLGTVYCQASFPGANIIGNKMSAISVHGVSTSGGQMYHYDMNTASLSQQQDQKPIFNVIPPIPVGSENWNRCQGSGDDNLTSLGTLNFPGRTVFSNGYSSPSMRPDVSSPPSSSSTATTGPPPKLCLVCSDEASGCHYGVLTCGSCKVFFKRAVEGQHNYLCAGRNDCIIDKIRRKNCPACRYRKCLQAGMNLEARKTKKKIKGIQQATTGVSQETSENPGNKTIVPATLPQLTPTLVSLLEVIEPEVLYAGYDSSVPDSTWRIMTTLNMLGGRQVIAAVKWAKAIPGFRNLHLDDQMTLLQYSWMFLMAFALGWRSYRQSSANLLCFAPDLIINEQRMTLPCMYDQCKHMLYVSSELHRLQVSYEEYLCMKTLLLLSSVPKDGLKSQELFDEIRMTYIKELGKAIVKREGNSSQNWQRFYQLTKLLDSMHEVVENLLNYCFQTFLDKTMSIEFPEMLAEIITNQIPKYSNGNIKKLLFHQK
How it was run: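 HepG2 cells transiently transfected with multiplexed reporter units in which chimeric NR-GAL4 proteins drive GAL4-UAS reporters; 24 h compound exposure. Reporter mRNA measured by RT-PCR, 6-FAM labelling, HpaI digestion and capillary electrophoresis; gain-of-signal fitted versus DMSO.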

[7] = molecular target: Bile acid receptor (Homo sapiens) (UniProt Q96RI1); test: ATG_FXR_TRANS: Attagene TRANS-FACTORIAL HepG2 Assay for Farnesoid X Receptor (FXR) (AID 2282979; active = hit-call score of the fitted dose curve at least 0.9, where 1 is the maximum;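 also: hits raise reporter mRNA above DMSO so AC50 marks FXR activation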); settings: HepG2 Attagene TRANS FXR-GAL4 reporter transcription
Sequence of Bile acid receptor (Homo sapiens) (Q96RI1 whole entry, looked up, the tested form may be a part): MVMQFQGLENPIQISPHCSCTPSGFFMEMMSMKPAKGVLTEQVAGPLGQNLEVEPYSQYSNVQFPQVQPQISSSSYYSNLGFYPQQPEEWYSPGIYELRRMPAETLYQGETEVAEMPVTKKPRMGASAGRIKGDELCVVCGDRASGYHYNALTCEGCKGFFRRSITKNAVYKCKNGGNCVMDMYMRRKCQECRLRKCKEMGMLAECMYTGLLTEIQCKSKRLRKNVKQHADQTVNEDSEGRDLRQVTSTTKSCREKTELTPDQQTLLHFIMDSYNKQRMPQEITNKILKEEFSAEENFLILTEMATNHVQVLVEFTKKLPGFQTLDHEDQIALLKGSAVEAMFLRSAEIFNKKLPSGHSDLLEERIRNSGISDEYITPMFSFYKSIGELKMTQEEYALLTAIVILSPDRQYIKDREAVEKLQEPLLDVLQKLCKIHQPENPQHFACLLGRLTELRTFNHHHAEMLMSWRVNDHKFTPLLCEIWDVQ
How it was run: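 After 24 h chemical treatment of transfected HepG2 cells, GAL4-UAS reporter transcripts driven by an exogenous FXR-GAL4 fusion were measured by RT-PCR and capillary electrophoresis. Increases over DMSO were fitted.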

[8] = molecular target: Hepatocyte nuclear factor 4-alpha (Homo sapiens) (UniProt P41235); test: ATG_HNF4a_TRANS: Attagene TRANS-FACTORIAL HepG2 Assay for human Hepatocyte Nuclear Factor 4 alpha (HNF4a) (AID 2282982; active = hit-call score of the fitted dose curve at least 0.9, where 1 is the maximum); settings: HepG2 HNF4a transactivation reporter, mRNA readout
Sequence of Hepatocyte nuclear factor 4-alpha (Homo sapiens) (P41235 whole entry, looked up, the tested form may be a part): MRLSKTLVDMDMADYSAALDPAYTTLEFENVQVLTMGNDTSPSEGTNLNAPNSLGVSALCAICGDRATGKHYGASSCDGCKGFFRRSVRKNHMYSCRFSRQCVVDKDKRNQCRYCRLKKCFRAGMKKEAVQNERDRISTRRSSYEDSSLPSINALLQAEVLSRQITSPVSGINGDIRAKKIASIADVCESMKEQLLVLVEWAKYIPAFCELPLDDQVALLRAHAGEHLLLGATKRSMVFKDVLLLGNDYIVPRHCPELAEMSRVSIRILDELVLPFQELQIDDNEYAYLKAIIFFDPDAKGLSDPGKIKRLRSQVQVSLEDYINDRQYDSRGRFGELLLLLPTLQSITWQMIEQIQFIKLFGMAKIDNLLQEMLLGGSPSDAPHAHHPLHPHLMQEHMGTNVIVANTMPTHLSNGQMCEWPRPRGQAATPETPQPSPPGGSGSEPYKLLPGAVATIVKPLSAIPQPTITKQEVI
How it was run: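 Activity of an exogenous HNF4a–Gal4 fusion scored as induced GAL4-UAS reporter transcripts after 24 h chemical exposure of transfected human HepG2 cells. Read-out via RT-PCR with 6-FAM labelling and capillary electrophoresis; rise over DMSO baseline.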

[9] = ATG_M_06_TRANS: Attagene TRANS-FACTORIAL HepG2 Assay for M06 Transcription Factor (Internal Marker) (AID 2282983; active = hit-call score of the fitted dose curve at least 0.9, where 1 is the maximum); settings: HepG2 Attagene TRANS M06 internal marker reporter
How it was run: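 Multi-reporter-transfected HepG2, 24 h treatment; reporter transcripts quantified via RT-PCR, primer-extension labelling and CE. DMSO-normalized gain-of-signal fit.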

[10] = ATG_M_32_TRANS: Attagene TRANS-FACTORIAL HepG2 Assay for M32 Transcription Factor (Internal Marker) (AID 2282984; active = hit-call score of the fitted dose curve at least 0.9, where 1 is the maximum); settings: HepG2 Attagene TRANS M32 internal marker reporter
How it was run: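 Internal background reporter in transfected HepG2: after 24 h chemical exposure, RNA reverse-transcribed, reporter cDNA amplified, fluorescently labelled and HpaI-cut, then sized by capillary electrophoresis. Gain of signal fitted against DMSO control.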

[11] = molecular target: Nuclear receptor subfamily 4 group A member 2 (Homo sapiens) (UniProt P43354); test: ATG_NURR1_TRANS: Attagene TRANS-FACTORIAL HepG2 Assay for human Nuclear Receptor Related Protein 1 (NURR1) (AID 2282985; active = hit-call score of the fitted dose curve at least 0.9, where 1 is the maximum); settings: HepG2 Attagene TRANS reporter, mRNA readout
Sequence of Nuclear receptor subfamily 4 group A member 2 (Homo sapiens) (P43354 whole entry, looked up, the tested form may be a part): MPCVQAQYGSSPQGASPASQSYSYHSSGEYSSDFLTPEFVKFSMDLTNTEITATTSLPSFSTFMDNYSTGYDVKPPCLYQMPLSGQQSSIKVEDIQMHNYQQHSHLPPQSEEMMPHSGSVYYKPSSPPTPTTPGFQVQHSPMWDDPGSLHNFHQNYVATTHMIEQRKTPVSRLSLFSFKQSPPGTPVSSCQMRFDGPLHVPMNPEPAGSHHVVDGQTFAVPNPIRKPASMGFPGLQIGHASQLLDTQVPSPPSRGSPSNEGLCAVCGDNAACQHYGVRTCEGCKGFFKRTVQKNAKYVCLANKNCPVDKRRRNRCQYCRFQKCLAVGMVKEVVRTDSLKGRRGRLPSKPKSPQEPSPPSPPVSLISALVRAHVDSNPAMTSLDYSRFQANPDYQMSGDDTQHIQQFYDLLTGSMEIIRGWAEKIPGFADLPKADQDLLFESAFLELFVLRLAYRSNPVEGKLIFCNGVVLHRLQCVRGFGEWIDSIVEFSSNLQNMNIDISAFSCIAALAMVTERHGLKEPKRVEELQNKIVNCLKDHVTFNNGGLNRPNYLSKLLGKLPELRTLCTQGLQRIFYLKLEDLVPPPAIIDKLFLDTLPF
How it was run: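 Reporter transcript induction, measured by RT-PCR with fluorescent labelling, HpaI digestion and capillary electrophoresis, after 24 hr dosing of human HepG2 cells transiently expressing an exogenous NR-Gal4 fusion with GAL4-UAS-driven reporters; DMSO as baseline.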

[12] = molecular target: Transcriptional activator Myb (Homo sapiens) (UniProt P10242); test: ATG_Myb_CIS: Attagene CIS-FACTORIAL HepG2 Assay for human Myeloblastosis (Myb) Proto-Oncogene Transcription Factor (AID 2282986); settings: HepG2 Attagene CIS-FACTORIAL Myb reporter transcription; actives raise or lower the signal
Sequence of Transcriptional activator Myb (Homo sapiens) (P10242 whole entry, looked up): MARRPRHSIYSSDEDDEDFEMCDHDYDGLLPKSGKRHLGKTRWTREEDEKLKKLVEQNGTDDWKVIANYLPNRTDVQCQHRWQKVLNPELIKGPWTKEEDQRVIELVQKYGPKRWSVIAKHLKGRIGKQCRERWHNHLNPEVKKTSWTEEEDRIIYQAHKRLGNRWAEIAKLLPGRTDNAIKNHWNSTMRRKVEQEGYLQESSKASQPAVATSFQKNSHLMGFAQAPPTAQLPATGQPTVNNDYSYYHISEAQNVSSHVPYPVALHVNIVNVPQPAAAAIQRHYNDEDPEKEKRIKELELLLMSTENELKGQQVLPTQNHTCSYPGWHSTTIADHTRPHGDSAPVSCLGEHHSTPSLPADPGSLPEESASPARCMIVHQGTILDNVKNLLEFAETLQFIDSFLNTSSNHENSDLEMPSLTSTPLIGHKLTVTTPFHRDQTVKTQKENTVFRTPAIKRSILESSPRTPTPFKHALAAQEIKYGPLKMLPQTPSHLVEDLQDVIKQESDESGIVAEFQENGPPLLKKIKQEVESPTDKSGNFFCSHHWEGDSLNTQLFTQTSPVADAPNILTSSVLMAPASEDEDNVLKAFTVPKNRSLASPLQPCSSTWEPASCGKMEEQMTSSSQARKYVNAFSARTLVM
How it was run: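 HepG2 cells were transiently transfected with cis-regulated multiple reporter transcription units reflecting endogenous Myb activity, then exposed to compound for 24 hours. Reporter mRNA was measured by RT-PCR with capillary electrophoresis; bidirectional fitting versus DMSO baseline.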

[13] = molecular target: Nuclear respiratory factor 1 (Homo sapiens) (UniProt Q16656); test: ATG_NRF1_CIS: Attagene CIS-FACTORIAL HepG2 Assay for human Nuclear Respiratory Factor 1 (NRF1) Orphan Gene (AID 2282987); settings: HepG2 NRF1 cis-element reporter, Attagene multiplex; actives raise or lower the signal
Sequence of Nuclear respiratory factor 1 (Homo sapiens) (Q16656 whole entry, looked up): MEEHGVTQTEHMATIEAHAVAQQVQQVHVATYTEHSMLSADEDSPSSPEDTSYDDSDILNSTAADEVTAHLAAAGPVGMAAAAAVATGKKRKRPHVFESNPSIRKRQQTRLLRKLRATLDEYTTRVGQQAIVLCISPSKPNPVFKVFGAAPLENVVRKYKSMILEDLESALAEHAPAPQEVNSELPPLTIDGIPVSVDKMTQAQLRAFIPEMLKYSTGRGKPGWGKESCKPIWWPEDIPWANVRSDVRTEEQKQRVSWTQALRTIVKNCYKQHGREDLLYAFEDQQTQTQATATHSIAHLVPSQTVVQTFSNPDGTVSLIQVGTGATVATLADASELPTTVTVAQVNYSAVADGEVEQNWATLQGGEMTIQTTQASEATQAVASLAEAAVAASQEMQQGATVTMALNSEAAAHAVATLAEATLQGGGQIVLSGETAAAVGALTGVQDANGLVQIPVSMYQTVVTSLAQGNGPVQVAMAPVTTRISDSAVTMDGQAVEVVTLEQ
How it was run: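 HepG2 cells transiently transfected with multiple reporter transcription units under cis-regulatory promoter control, so endogenous transcription-factor activity is read. After 24 h compound exposure, reporter mRNA quantified by RT-PCR, fluorescent labelling, HpaI digestion and capillary electrophoresis; bidirectional fitting versus DMSO.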

[14] = molecular target: Oxysterols receptor LXR-alpha (Homo sapiens) (UniProt Q13133); test: ATG_LXRa_TRANS: Attagene TRANS-FACTORIAL HepG2 Assay for human Liver X Receptor alpha (LXRa) (AID 2282980; active = hit-call score of the fitted dose curve at least 0.9, where 1 is the maximum); settings: HepG2 Attagene TRANS reporter, LXRa transactivation
How it was run: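 In this multiplexed TRANS system, compounds act on HepG2 cells carrying GAL4-UAS reporter units and a receptor-GAL4 fusion for 24 h. Induced reporter RNA is amplified, fluorescently labelled and sized by capillary electrophoresis, with DMSO as baseline.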

[15] = molecular target: Oxysterols receptor LXR-beta (Homo sapiens) (UniProt P55055); test: ATG_LXRb_TRANS: Attagene TRANS-FACTORIAL HepG2 Assay for human Liver X Receptor beta (LXRb) (AID 2282981; active = hit-call score of the fitted dose curve at least 0.9, where 1 is the maximum); settings: HepG2 Attagene TRANS GAL4-LXRb reporter, mRNA
Sequence of Oxysterols receptor LXR-beta (Homo sapiens) (P55055 whole entry, looked up, the tested form may be a part): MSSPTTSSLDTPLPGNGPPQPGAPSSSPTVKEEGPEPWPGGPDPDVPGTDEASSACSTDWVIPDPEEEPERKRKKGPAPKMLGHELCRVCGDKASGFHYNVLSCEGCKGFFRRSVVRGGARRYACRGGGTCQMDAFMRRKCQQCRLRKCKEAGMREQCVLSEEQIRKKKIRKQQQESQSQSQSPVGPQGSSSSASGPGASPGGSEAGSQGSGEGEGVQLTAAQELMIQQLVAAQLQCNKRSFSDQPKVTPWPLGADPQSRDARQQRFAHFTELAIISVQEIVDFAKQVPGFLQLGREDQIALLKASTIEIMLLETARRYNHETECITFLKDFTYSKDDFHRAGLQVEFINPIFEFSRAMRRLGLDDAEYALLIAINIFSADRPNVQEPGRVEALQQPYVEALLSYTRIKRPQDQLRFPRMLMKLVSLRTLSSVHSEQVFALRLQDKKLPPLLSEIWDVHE
How it was run: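 After 24 h chemical treatment of transfected HepG2 cells carrying exogenous NR-Gal4 chimeras, reporter mRNA was quantified by fluorescent RT-PCR and capillary electrophoresis; activity taken as increase over DMSO controls.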

[16] = ATG_M_19_TRANS: Attagene TRANS-FACTORIAL HepG2 Assay for M19 Transcription Factor (Internal Marker) (AID 2282974; active = hit-call score of the fitted dose curve at least 0.9, where 1 is the maximum); settings: HepG2 Attagene TRANS-FACTORIAL M19 internal marker reporter
How it was run: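 HepG2 cells transiently transfected with multiple GAL4-UAS reporter transcription units were exposed to chemicals for 24 h. Reporter mRNA was read by RT-PCR, 6-FAM primer extension, HpaI digestion and capillary electrophoresis; gain of signal fitted relative to DMSO.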

[17] = molecular target: Estrogen-related receptor gamma (Homo sapiens) (UniProt P62508); test: ATG_ERRg_TRANS: Attagene TRANS-FACTORIAL HepG2 Assay for human Estrogen-Related Receptor gamma (ERRg) (AID 2282977; active = hit-call score of the fitted dose curve at least 0.9, where 1 is the maximum;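 also: hits increase reporter signal over DMSO so potencies reflect activators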); settings: HepG2 Attagene TRANS reporter, ERRg transactivation
Sequence of Estrogen-related receptor gamma (Homo sapiens) (P62508 whole entry, looked up, the tested form may be a part): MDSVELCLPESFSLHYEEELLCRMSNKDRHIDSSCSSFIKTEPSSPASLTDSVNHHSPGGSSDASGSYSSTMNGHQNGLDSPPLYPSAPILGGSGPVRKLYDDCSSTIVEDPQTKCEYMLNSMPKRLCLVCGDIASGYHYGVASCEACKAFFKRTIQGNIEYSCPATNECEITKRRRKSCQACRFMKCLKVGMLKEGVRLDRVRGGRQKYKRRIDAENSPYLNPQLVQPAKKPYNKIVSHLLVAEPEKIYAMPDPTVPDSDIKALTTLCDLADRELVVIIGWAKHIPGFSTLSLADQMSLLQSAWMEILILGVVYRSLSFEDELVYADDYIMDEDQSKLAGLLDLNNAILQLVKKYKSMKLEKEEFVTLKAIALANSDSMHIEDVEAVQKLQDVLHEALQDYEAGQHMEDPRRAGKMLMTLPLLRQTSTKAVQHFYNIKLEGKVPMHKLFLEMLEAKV
How it was run: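 Exogenous NR-Gal4 chimera activity measured as reporter transcript induction after 24 h in transiently transfected HepG2 cells. RNA reverse-transcribed, PCR-amplified, 6-FAM-labelled and resolved by capillary electrophoresis; increase over DMSO baseline.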

Measured: AC50

CCCCC1CCC(O)CC1 (stereo not given)
inactive: [1] | [2] | [3] | [4] | [5] | [6] | [7] | [8] | [9] | [10] | [11] | [12] | [13]

CSc1c(Cl)c(Cl)c(Cl)c(Cl)c1Cl
inactive: [1] | [2] | [3] | [6] | [7] | [14] | [15] | [9] | [10] | [12]
active: [4] 136 µM | [11] 26.9 µM | [13] 169 µM

CCOC(=O)CN
inactive: [1] | [2] | [3] | [4] | [5] | [7] | [14] | [8] | [9] | [12] | [13]

CCNCCO
inactive: [1] | [2] | [3] | [4] | [6] | [7] | [8] | [9] | [11] | [12] | [13]

C=C(C)C(=O)OCCOC1CC2CC1C1C=CCC21 (stereo not given)
inactive: [1] | [2] | [3] | [4] | [5] | [14] | [8] | [9] | [10] | [11] | [12] | [13]

OCCOCCN1CCN(C2=Nc3ccccc3Sc3ccccc32)CC1
active: [3] 19.5 µM
inactive: [1] | [2] | [4] | [5] | [7] | [14] | [15] | [9] | [11] | [12]

OCC#CCO
inactive: [1] | [2] | [3] | [4] | [6] | [7] | [9] | [10] | [11] | [12] | [13]

CC(=O)CC(=O)Nc1ccccc1
inactive: [1] | [2] | [3] | [4] | [5] | [7] | [15] | [8] | [9] | [11] | [12]

O=C1OC(=O)c2c(Br)c(Br)c(Br)c(Br)c21
inactive: [1] | [2] | [3] | [4] | [5] | [15] | [9] | [11] | [12] | [13]

C=CC(=C)CCCC(C)(C)OC(C)=O
inactive: [1] | [2] | [3] | [4] | [16] | [14] | [15] | [8] | [9] | [12] | [13]

C=C1CC[C@H](O)C/C1=C/C=C1\CCC[C@]2(C)[C@@H]([C@H](C)/C=C/[C@H](C)C(C)C)CC[C@@H]12
inactive: [1] | [2] | [3] | [4] | [6] | [7] | [14] | [9] | [12] | [13]

CC(=O)C(C)O (stereo not given)
inactive: [1] | [2] | [3] | [4] | [5] | [14] | [15] | [8] | [9] | [11] | [12] | [13]

C=C(CC(=O)O)C(=O)O
inactive: [1] | [2] | [3] | [4] | [5] | [7] | [15] | [9] | [12] | [13]

CCC1CCCCC1
inactive: [1] | [2] | [3] | [4] | [16] | [14] | [12] | [13]

OCC(O)c1ccccc1 (stereo not given)
inactive: [1] | [2] | [3] | [4] | [5] | [14] | [11] | [12]

[O-]n1ccccc1=S.[O-]n1ccccc1=S.[Zn+2]
inactive: [1] | [2] | [3] | [4] | [5] | [14] | [8] | [9] | [10] | [12] | [13]

[Cl][Au]([Cl])[Cl]
active: [13] 147 µM
inactive: [1] | [2] | [3] | [4] | [17] | [7] | [14] | [15] | [8] | [9] | [11] | [12]

CCC1(c2ccccc2)C(=O)NCNC1=O
inactive: [1] | [2] | [3] | [4] | [6] | [7] | [15] | [8] | [9] | [12] | [13]

Cc1ccc(S(N)(=O)=O)cc1
inactive: [1] | [2] | [3] | [4] | [5] | [6] | [7] | [14] | [8] | [9] | [10] | [12] | [13]

C=C1C[C@]23C[C@@]1(O)CC[C@H]2[C@@]12C=C[C@H](O)[C@@](C)(C(=O)O1)[C@H]2[C@@H]3C(=O)O
inactive: [1] | [2] | [3] | [4] | [17] | [6] | [14] | [8] | [9] | [12] | [13]

CC1CCC(C(C)C)C(O)C1 (stereo not given)
inactive: [1] | [2] | [3] | [4] | [5] | [7] | [14] | [15] | [9] | [11] | [12] | [13]

CC=Cc1ccc(OC)c(OC)c1
inactive: [1] | [2] | [3] | [4] | [16] | [7] | [14] | [8] | [10] | [11] | [12] | [13]

CCCCCCOC(=O)C(C)C
inactive: [1] | [2] | [3] | [4] | [17] | [15] | [8] | [9] | [12] | [13]
